Experimental data published in PubChem BioAssay (NCI).
Compounds without any hit were thinned out: in the full panel of roughly 83,000, 20% have a hit.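 Treatment: one concentration, 48 hours, 96-well format. Scoring: percent growth, with anything below 10 considered active.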 Values without a mark were called inactive. Activity calls are given as the source filed them.

Columns and labels:
Assay in all cases: NCI-60 one-dose screen, 48 h (100 = growth as untreated, 0 = no growth, -100 = all killed)
Conditions in all cases: 10 µM unless noted
[1] = tested on: T-47D breast
[2] = tested on: BT-549 breast
[3] = tested on: MDA-MB-435 melanoma
[4] = tested on: SW-620 colon
[5] = tested on: MCF7 breast
[6] = tested on: HCT-116 colon
[7] = tested on: HCC-2998 colon
[8] = tested on: KM12 colon

Row | SMILES | growth [1] | growth [2] | growth [3] | growth [4] | growth [5] | growth [6] | growth [7] | growth [8]
1 | CS(=O)(=O)Cc1cnc(C2OCCO2)s1 | 129% | 97.6% | 109% | 113% | 96.4% | 98.8% | 107% | 88.9%
2 | Nc1ccc([N+](=O)[O-])cc1N=C/C=C/c1ccccc1 | 66.2% | 55% | 5.57% (active) | 35.3% | 51.5% | 67.2% | 73% | 40.3%
3 | c1ccc(CNc2ccc3nc(CCC4CCCCC4)[nH]c3c2)cc1 | 33.9% | 72.2% | 81.6% | 67.8% | 62% | 54.6% | 45.8% | 66.7%
4 | CO[C@H](C(=O)[C@@H](O)[C@@H](C)O)[C@@H]1Cc2cc3cc(O[C@H]4C[C@@H](O[C@H]5C[C@@H](O)[C@H](O)C(C)O5)[C@H](O)C(C)O4)c(C)c(O)c3c(O)c2C(=O)[C@H]1O[C@H]1C[C@@H](O[C@H]2C[C@@H](O[C@H]3C[C@@H](OC)[C@H](O)C(C)O3)[C@@H](O)C(C)O2)C(O)(O)C(C)O1 (some centres undefined) | 0.438% (active) | -20.1% (active) | -30.5% (active) | 22% | 4.2% (active) | 6.1% (active) | -13.7% (active) | 9.69% (active)
5 | CCN(CC)S(=O)(=O)c1ccc(S(=O)(=O)N2CCC[C@@H](C(=O)N3CCN(C(=O)OC(C)(C)C)CC3)C2)cc1 | 44.5% | 61.5% | 60.6% | 80.4% | 49.3% | 54.1% | 89.6% | 76.9%
6 | COc1cccc(OC)c1Oc1c(-c2nc3ccccc3s2)c(C)nn1-c1ccccc1 | 42.1% | 36.3% | 88.1% | 88% | 82.1% | 53.8% | 81.9% | 59.7%
7 | C#CC#CC#CC#CC#CC#CC#CC#CC[C@H]1OC[C@H](COC(=O)O[C@@H](C(=O)O[C@H]2C[C@@]3(O)[C@@H](OC(=O)c4ccccc4)[C@@H]4[C@]5(OC(C)=O)CO[C@@H]5C[C@H](O)[C@@]4(C)C(=O)[C@H](OC(C)=O)C(=C2C)C3(C)C)[C@@H](NC(=O)c2ccccc2)c2ccccc2)O1 | 40.6% | 53.2% | -57.8% (active) | 38% | 24.4% | 15.5% | 38.2% | 18%
8 | CN(Cc1cnc2nc(N)nc(N)c2n1)c1c(Cl)cc(C(=O)NC(CCC(=O)O)C(=O)O)cc1Cl (centres undefined) | 53.2% | 21.9% | 25.7% | 29.1% | 19.2% | 18.9% | 20.9% | 29.6%
9 | O[C@@H](c1cc(C(F)(F)F)nc2c(C(F)(F)F)cccc12)[C@H]1CCCCN1 | 43.1% | 66.1% | 73.1% | 73.7% | 36.3% | 36.1% | 80.5% | 50.1%
10 | CC(C)(CO)N(CCO)CCO | 112% | 101% | 108% | 111% | 100% | 106% | 105% | 106%
11 | Nc1c(C(=O)Nc2cccc3ncccc23)sc2nc3c(cc12)C(=O)CCC3 | 49.3% | 55.2% | -18.2% (active) | 39.1% | 25.2% | 44.1% | 75.8% | 46.5%
12 | CCn1cc(C(=O)N/N=C/c2ccc(Br)cc2)c(=O)c2cc(F)c(N3CCNC(C)C3)c(F)c21 (centres undefined) | 64.1% | 91.7% | 16.7% | -74.1% (active) | -77.3% (active) | 67.7% | 25.9% | 47.9%
13 | O=C1NC(=C(Cl)Cl)/C(=N/S(=O)(=O)NCCc2c[nH]c3ccccc23)N1 | 47.1% | 9.16% (active) | 25.1% | 54.3% | 14.2% | 34.9% | 98.3% | -4.6% (active)
14 | O=[N+]([O-])/C(=C\c1ccco1)c1ccccc1Cl | 36.6% | 9.05% (active) | 75.6% | 84.1% | 38.4% | 11.8% | 94.9% | 89.5%
15 | C=C1C(=O)O[C@H]2[C@H]1CC/C(COC(=O)c1cc3cc(F)ccc3[nH]1)=C\CC[C@@]1(C)O[C@@H]21 | -51.8% (active) | -82.9% (active) | -82% (active) | -69.2% (active) | -61.7% (active) | -87.2% (active) | -83.4% (active) | -48% (active)
16 | COc1cc(C(=O)C(=O)c2cc(OC)c(O)c(OC)c2)cc(OC)c1O | 98.1% | 120% | 103% | 105% | 96.5% | 104% | 92.1% | 107%
17 | CC(=O)N(Cc1ccccc1)c1nc2ccc(O)c(CN(C)C)c2s1 | 85.2% | 96.6% | 99.7% | 94.7% | 87.8% | 102% | 105% | 102%
18 | O=C1NC(=O)c2c1c1c3ccccc3[nH]c1c1oc3cc(Br)ccc3c21 | 28.1% | 81.3% | 76.6% | 51.5% | 36.2% | 65.1% | 99.7% | 64.4%
19 | N#C/C(=C\c1ccc(Br)cc1)c1cc2ccccc2[nH]1 | 74.7% | 97% | 99.1% | 93.4% | 62.2% | 84.7% | 101% | 90.7%
20 | COc1cc(/C=N/Nc2ccccc2F)cc(OC)c1OC | 67.7% | 96% | 94.3% | 93.6% | 78.3% | 84.5% | 108% | 86.3%
21 | Cc1cc2nc3c4ccccc4n(CCN(C)C)c3nc2cc1C | 32.2% | 53.1% | 8.26% (active) | -30.8% (active) | -0.456% (active) | 7.19% (active) | 22.1% | 17.4%
22 | CC1(C)CC[C@]2(C(=O)N3CCOCC3)CC[C@]3(C)C(=CC[C@@H]4[C@@]5(C)C/C(=C/c6ccncc6)C(=O)C(C)(C)[C@@H]5CC[C@]43C)[C@@H]2C1 | 20.2% | -2.62% (active) | 6.81% (active) | 10.4% | 8.43% (active) | -32.6% (active) | -24.5% (active) | 6.58% (active)
23 | O=c1oc2c(cnc3ccccc32)cc1-c1cccs1 | 95.9% | 96.9% | 103% | 103% | 98.1% | 91.1% | 117% | 105%
24 | Cc1cccc(N2CCN(C(=S)c3ccc4c(c3)OCO4)CC2)c1 | 32.9% | 32.9% | -20.9% (active) | 8.2% (active) | 12.5% | 13.6% | 13.2% | 21.5%
25 | CC(=O)N/C(=C1/OC(C(O)C(O)C(O)CO)CN1C)[P+](c1ccccc1)(c1ccccc1)c1ccccc1 (centres undefined) | 103% | 102% | 103% | 104% | 92.8% | 100% | 97.7% | 103%
26 | COc1cc2nc(Nc3cccc(F)c3)nc(Nc3cc(C)[nH]n3)c2cc1OC | -45.8% [20 µM] (active) | -83.8% [20 µM] (active) | -88.7% [20 µM] (active) | -58.9% [20 µM] (active) | -66% [20 µM] (active) | -68.2% [20 µM] (active) | -88.3% [20 µM] (active) | -69.2% [20 µM] (active)
27 | COc1cc(-c2nc(SCCC(C)C)nc(N3CCOCC3)c2C#N)cc(OC)c1OC | 13.9% | 79.9% | 85.6% | 27.7% | 58.9% | 5.13% (active) | 91.7% | 38%
28 | CC[C@]12C=CCN3CC[C@@]4(c5ccc(OC)cc5N(C)[C@H]4[C@@](O)(C(=O)OC)[C@@H]1OC(=O)CCCN1CCOCC1)[C@@H]32 | 106% | 105% | 100% | 105% | 103% | 101% | 109% | 107%
